The results in this text go back to PubChem BioAssay (NCATS).

Several values for one entry are separate records, joined by “and”; a condition that tells them apart may be missing. Equal entries are not always repeated. Results filed as inconclusive are left out. Where a structure was tested more than once in an assay, its records may differ in their call. Activity calls are given as the source filed them. The call rests on the fitted dose curve; in most records, active means well fitted inhibition curve with a large enough effect; inconclusive means small, poorly fitted or top-dose-only effect; inactive means no such curve, though single readings can be large or run the other way.
On the % scale 0 is the no-effect control and ±100 the full control effect.

This test in a line: Primary qHTS for inhibitors of nuclear receptor binding SET domain protein 2 (NSD2) in an RCH-ACV wild type WT cells (2C) (AID 1645877). Further: nearly all actives have a fitted effect of over 70% in size. As to conditions: RCH-ACV (leukaemia line) NSD2 WT (2C) viability, CellTiter-Glo, 72 h; series mostly up to 44.9 µM; activity change, negative = cell killing: at the top concentration. The text has this: Assay Provider: Jonathan D. Licht, MD
University of Florida College of Medicine, Gainesville, FL
Mutations in epigenetic regulators are common in relapsed pediatric acute lymphoblastic leukemia (ALL). Here, we uncovered the mechanism underlying the relapse of ALL driven by an activating mutation of the NSD2 histone methyltransferase (p.E1099K). […] Correction of this mutation restored glucocorticoid sensitivity. The transcriptional response to glucocorticoids was blocked in NSD2 mutant cells due to depressed glucocorticoid receptor (GR) levels and the failure of glucocorticoids to autoactivate GR expression. […] Pre-treatment of NSD2 p.E1099K cell lines and PDX samples with PRC2 inhibitors reversed glucocorticoid resistance in vitro and in vivo.
High-throughput drug screening of isogenic RCH-ACV cell lines was performed at the National Center for Advancing Translational Science (NCATS), National Institutes of Health as previously described (1). Briefly, isogenic RCH-ACV NSD2 p.E1099K mutant (9B) and WT cells (2C) were plated at 500 cells/well in a 1536-well plate with a 72-hour incubation with compounds prior to addition of CellTiter-Glo to assess cell viability. NCATS libraries screened include: NPC, MIPE 5.0, Kinase and NPACT. To determine compound activity in the qHTS assay, the concentration-response data for each sample was plotted and modeled by a four-parameter logistic fit yielding IC50 and efficacy (maximal response) values. The area under the curve (AUC) of the dose-response curve ensures both efficacy (magnitude of cell killing) and potency (concentration that elicits cell killing) are accounted for in the analysis of activity.
1. Tobie D Lee, Olivia W Lee, Kyle R Brimacombe, Lu Chen, Rajarshi Guha, Sabrina Lusvarghi, Bethilehem G Tebase, Carleen Klumpp-Thomas, Robert W Robey, Suresh V Ambudkar, Min Shen, Michael M Gottesman, Matthew D Hall. A High-Throughput Screen of a Library of Therapeutics Identifies Cytotoxic Substrates of P-glycoprotein. Mol Pharmacol. 2019, Nov;96(5):629-640.
For orientation: Quantitative high-throughput screening tests each substance at several concentrations.
Take `Cc1cc(C)c(NC(=O)N(Cc2ccc3c(c2)Cc2ccccc2-3)C2CCCCCC2)c(C)c1`: the “activity change, negative = cell killing” value is -16% (inactive).

Regarding `COC(=O)c1ccc(=O)c2nc3/c(=C/O)c(O)cc(=O)c3[nH]c12`, the Potency was 13 µM (active).

Turning to `Cc1cc(Nc2cc(C)c(C#N)c(NC(C)CCCC(C)(C)O)n2)n[nH]1` (stereo not given), the Potency was 1.16 µM (active).

Turning to `O=C(c1ccc(F)c(F)c1Nc1ccc(I)cc1F)N1CC(O)([C@@H]2CCCCN2)C1`, the Potency was 14.5 µM (active) and 14.8 µM (active).

As for `CC(C)N(CCCNC(=O)Nc1ccc(C(C)(C)C)cc1)C[C@H]1O[C@@H](n2cc(Br)c3c(N)ncnc32)[C@H](O)[C@@H]1O`, the Potency was 12.9 µM (active) and 14.8 µM (active).

Regarding `O=C(c1ccc(F)c(F)c1Nc1ccc(I)cc1F)N1CC(O)(C2CCCCN2)C1` (stereo not given), the Potency was 18.3 µM (active).

As for `COC1CC(=O)C23C(=O)NC(CC(C)C)C2C(C)C(C)=CC3/C=C(\C)CCC(O)C1O` (stereo not given), the Potency was 2.24 µM (active).

On to `C[C@@H]1CCNC(=O)c2cc3ccc(C(=O)Nc4nc5ccccc5n4CCCN(C)C)cc3n21`, for which the Potency was 14.8 µM (active).

As to `CN[C@@H]1C[C@H]2O[C@@](C)([C@@H]1OC)n1c3ccccc3c3c4c(c5c6ccccc6n2c5c31)C(=O)N[C@H]4O`, the Potency was 0.0303 µM (active).

As for `C[C@]1(C(=O)Nc2ccc(F)nc2)CCCN1c1nc(Nc2cc(C3CC3)[nH]n2)c2cccn2n1`, the Potency is 0.92 µM (active).

Take `Nc1nc(NCC2CCC(CNS(=O)(=O)c3cccc4ccccc34)CC2)nc2ccccc12` (stereo not given): the Potency is 2.58 µM (active).

`COc1ccc(Cl)cc1[C@@]1(F)C(=O)Nc2cc(C(F)(F)F)ccc21`: the Potency is 5.78 µM (active).

Take `CCN(CC)CCNc1ccc2ncn3c4ccc(O)cc4c(=O)c1c23`: the Potency is 0.058 µM (active).

For `C=C1C(=O)O[C@@H]2C[C@@H](C)[C@]34C[C@]5(C(=O)O[C@H]6CC(C)=C([C@H](C)CCCO)[C@H](OC(=O)C(C)CC)[C@H]65)[C@@H](C(C)=C3C[C@@H]12)[C@H]4OC(C)=O` (stereo not given in full), the Potency was 1.53 µM (active).

As for `O=C1O[C@H](C(O)CO)C(=O)C1=O` (stereo not given in full), the “activity change, negative = cell killing” value is 7.93% (inactive).

For the compound `Cc1nc(C)c2c(n1)N(Cc1ccc(-c3ccccc3-c3nn[nH]n3)cc1)C(=O)CC2`, the result was inactive.

In the case of `Cc1cc(-c2ccc(/C=C3\SC(=Nc4ccc(Cl)c(C(=O)O)c4)NC3=O)o2)c([N+](=O)[O-])cc1C`, the “activity change, negative = cell killing” value is 9.09% (inactive).

Regarding `CC[C@H](C)[C@H]1O[C@]2(CC[C@@H]1C)C[C@@H]1C[C@@H](C/C=C(\C)[C@@H](O[C@H]3C[C@H](OC)[C@@H](O[C@H]4C[C@H](OC)[C@@H](O)[C@H](C)O4)[C@H](C)O3)[C@@H](C)/C=C/C=C3\CO[C@@H]4[C@H](O)C(C)=C[C@@H](C(=O)O1)[C@]34O)O2`, the Potency was 9.16 µM (active).

In the case of `COc1cc(-c2cc(-c3cccc(O)c3)cnc2N)cc(OC)c1OC`, the Potency is 12.9 µM (active).

`CN1CCN(C(=O)c2ccc(Nc3nccc(-c4cccs4)n3)cc2Cl)CC1`: the Potency is 6.49 µM (active).

In the case of `CCOC(=O)c1cc2ccc(O)cc2oc1=O`, the “activity change, negative = cell killing” value is 8.01% (inactive).

Take `Clc1cc(Cl)c2c(c1)N=C1CCCCCN1C2`: the “activity change, negative = cell killing” value was -0.906% (inactive).

Take `CC(C)n1cnc2c(Nc3cccc(Cl)c3)nc(NCCO)nc21`: the Potency is 8.17 µM (active).

For the compound `CC(C)=CCC/C(C)=C/CC/C(C)=C/CSc1ccccc1C(=O)O`, the Potency result is “inactive”.

Turning to `Cc1cc(-c2nc(C(=O)Nc3cn(C4CCOCC4)nc3C(N)=O)co2)ccn1`, the Potency is 16.4 µM (active).

For `CCN1CCC[C@@H]1CNC(=O)c1ccc2c(c1)NC(=O)/C(=C/c1ccccc1F)S2`, the Potency was 5.15 µM (active).

`COc1cc(N2CCN(C(C)=O)CC2)ccc1Nc1ncc(Cl)c(Nc2ccc(N3CCN(C(C)=O)CC3)cc2OC)n1`: the Potency was 6.49 µM (active) and 13.2 µM (active).

As for `CC[C@H]1OC(=O)[C@H](C)[C@@H](O[C@H]2C[C@@](C)(OC)[C@@H](O)[C@H](C)O2)[C@H](C)[C@@H](O[C@@H]2O[C@H](C)C[C@H](N(C)C)[C@H]2O)[C@](C)(O)C[C@@H](C)/C(=N/OCOCCOC)[C@H](C)[C@@H](O)[C@]1(C)O`, the result was inactive.

For `CC(CCc1ccccn1)(CCc1ccccn1)C(=O)c1ccccc1`, the compound was called inactive.

Consider `O=C1OC(/C=C/c2ccccc2)=NC/1=C\c1cccnc1`, for which the compound was classed as inactive.

For `Cn1cc(-c2cc(Oc3cc(F)c(NC(=O)C4(C(=O)Nc5ccccc5)CC4)cc3F)ccn2)cn1`, the Potency is 13.2 µM (active).

As to `CNCc1ccc(C)c(NC(=O)c2ccc(Nc3nc(-c4ccccc4)c4ccccc4n3)cc2)c1`, the Potency is 7.42 µM (active).

As for `CSC(Cc1ccc(Cl)cc1)C(=O)Nc1ccc(Cl)cc1C(=O)O` (stereo not given), the “activity change, negative = cell killing” value is -8.66% (inactive).

`CCN(CCCOc1ccc2c(Nc3cc(CC(=O)Nc4cccc(F)c4)[nH]n3)ncnc2c1)CCOP(=O)(O)O`: the Potency is 32.5 nM (active) and 37.2 nM (active).

On to `Clc1ccccc1CNCC1CCC(CNCc2ccccc2Cl)CC1` (stereo not given), for which the Potency was 20.5 µM (active).

As for `COc1ccc(-c2oc3ncnc(N)c3c2-c2ccc(NC(=O)Nc3cc(C(F)(F)F)ccc3F)cc2)cc1`, the Potency is 10.3 µM (active) and inactive.

With `CC1(C)SC2C(NC(=O)[C@H](C(=O)O)c3ccsc3)C(=O)N2C1C(=O)O` (stereo not given in full), the “activity change, negative = cell killing” value was 1.53% (inactive).

For the compound `Fc1ccccc1CNCc1ccc(-c2ccnc3[nH]ccc23)cc1`, the Potency is 11.5 µM (active).

As for `C=CC(=O)Nc1cc(Nc2nccc(-c3cn(C)c4ccccc34)n2)c(OC)cc1N(C)CCN(C)C`, the Potency was 2.95 µM (active).

`O=C1NC(=O)/C(=C/c2ccc3nccc(-c4ccncc4)c3c2)S1`: the Potency is 920 nM (active) and 525 nM (active).
